Compound activity from PubChem.
Rows were chosen to be rich in hits. Some 4.2% of all compounds tested hit in one or more screens of this group.
Integrin act MD: activates integrin-mediated alleviation for muscular dystrophy. alpha7betagal myoblasts, beta-gal FDG fluorescence, 48 h. Potency, µM (titrated, usually from 38.3 µM), without a hit: top-dose activation, most hits filed as activators. 350,000 tested, 0.064% active;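 further: 100% = response of the positive control SU9516; nearly all actives have a fitted effect of over 60% in size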
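alpha7betagal+/- myoblasts (passage 13, 250/well) treated 48 h at 37C with compounds at 1:260 dilution of DMSO stock. Lysed, then beta-galactosidase activity read as FDG fluorescence (ex 480/em 540) after 30 min, with pre-read for autofluorescence.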
Mito fusion yeast: blocks mitochondrial division or promotes mitochondrial fusion | Potency, µM (top dose mostly 46.1 µM), without a hit: at the top dose growth rescue (activation), usual class: activators | S. cerevisiae fusion-defective mutant growth rescue, CellTiterGlo 48 h | AID 485298 | 320,000 tested, 0.23% active; further: % of control where 0% means no effect; nearly all actives have a fitted effect of over 45% in size
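Yeast fusion mutant, YPEG (non-fermentable carbon), compound, 48 h at 37C non-permissive; CellTiterGlo added, 10 min RT, luminescence read. Rescued growth = division inhibition.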
SW480 rerep: inducers of DNA re-replication in SW480 colon cancer cells. SW480 DNA re-replication, Hoechst DNA content imaging, 48 h. Potency, µM (doses to about 46.1 µM), without a hit: top-dose re-replication activation, actives largely listed as activators. 340,000 tested, 1.8% active. AID 624297; further: % of control where 0% means no effect; nearly all actives have a fitted effect of over 55% in size
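DNA re-replication was detected as more nuclei of elevated Hoechst intensity after 48 hr exposure to compound (23 nL pinned per well of 250 cells).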
AT treatment: potential ataxia-telangiectasia treatments restoring KAP-1 phosphorylation; AID 485349; F2112 A-T fibroblasts, KAP-1 phosphorylation AlphaLISA; neocarzinostatin DNA damage 30 min before lysis; Potency, µM (titrated, usually from 57.5 µM), for the others: at the highest dose activation, hits mostly activators; 320,000 tested, 0.19% active; further: % of control where 0% means no effect; nearly all actives have a fitted effect of over 45% in size
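ATM-like activity read as KAP-1 phosphorylation via AlphaLISA donor/acceptor antibody pairs after lysis and 6 hr at 25C. Cells were ATM-null patient fibroblasts (F2112, hTERT), dosed 60 min, then exposed to the DSB inducer NCS for 30 min.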
MCF10A rereplic: induces DNA re-replication in MCF 10a normal breast cells. MCF 10A DNA re-replication, Hoechst nuclear intensity, 48 h. Potency, µM (highest dose often 46.1 µM), for inactives: at the highest dose activity, positive = re-replication, hits mostly activators. 350,000 tested, 2.9% active; further: % of control where 0% means no effect; nearly all actives have a fitted effect of over 50% in size
Starred values were filed as active, the others as inactive; ? = inconclusive; / = not tested or not shown; ! = not active in a repeat. The call rests on the fitted dose curve; in most records, active means well fitted activation curve with a large enough effect; inconclusive means small, poorly fitted or top-dose-only effect; inactive means no such curve, though single readings can be large or run the other way. Potency means the concentration at half of the fitted maximal effect.

SMILES | Integrin act MD | Mito fusion yeast | SW480 rerep | AT treatment | MCF10A rereplic
CC12CCC(CC1O)C2C(=O)O (stereo not drawn) | -2% | / | / | / | /
N#CC1C(=O)c2ccccc2C1c1ccccc1 (stereo not drawn) | -49% | / | 18µM* | / | 15µM*
CN1c2ccccc2Oc2c(c(=O)n(C)c(=O)n2C)C1c1cccc([N+](=O)[O-])c1 (stereo not drawn) | 7% | 3% | 0% | -1% | 0%
COc1ccccc1NC(=S)N(Cc1ccco1)Cc1cc2cc(C)c(C)cc2[nH]c1=O | 2% | 20% | 5.8µM* | 3% | 2.1µM*
CCCn1c(Cc2ccccc2)nnc1SC(C)C(=O)NC1CC1 (stereo not drawn) | -26% | 0% | -2% | 7% | -4%
C[C@@H]1CN([C@H](C)CO)C(=O)Cc2cc(NC(=O)Nc3ccccc3)ccc2O[C@@H]1CN(C)Cc1ccc2c(c1)OCO2 | -44% | / | ? | -8% | 20%
O=C(CC1C(=O)CCCC1=O)c1ccccc1 | -10% | 1% | ? | 22% | 15µM*
CCOC(=O)COc1ccc(S(=O)(=O)N2CCN(c3ccccc3)CC2)cc1 | 1% | -10% | -2% | 25µM* | -3%
COc1ccc2sc(-c3ccc(S(C)(=O)=O)cc3)c(C#CCO)c2c1 | -17% | / | 1% | 13% | ?
Cc1ccc(S(=O)(=O)c2cn(C)c3cc(N4CCN(C)CC4)c(F)cc3c2=O)c(C)c1 | -49% | -5% | 1.6µM* | -3% | -2%
Cc1ccc(NC(=O)CSc2nnc(-c3ccco3)c(-c3ccco3)n2)cc1 | -47% | 2% | 16µM* | -4% | 5.8µM*
CCCCC/C=N\NC(=O)Cc1ccc([N+](=O)[O-])cc1 | -12% | 1% | -2% | 7% | -4%
COc1ccc(-n2c(N)c(C(=O)NCc3ccco3)c3nc4ccccc4nc32)c(OC)c1 | -35% | 8% | 2.1µM* | 22% | 7.1µM*
COc1ccc(CNC(=O)C(C#N)c2nc3ccccc3nc2N2CCCC2)cc1 (stereo not drawn) | -6% | 1% | ? | -3% | 12µM*
COc1ccc(-c2csc3nc(-c4cccnc4)nc(Cl)c23)cc1OC | -45% | 17% | ? | 15% | 18µM*
CC(C)(C)C(=O)N1NC(=Nc2ccccc2)SC1(C)C | -1% | -1% | 0% | 10% | 21%
Cc1cc2cc(CNC(=S)NCc3ccccc3)ccc2n1C | 8% | -6% | -3% | 0% | 13%
Cn1nnnc1Sc1ncnc2scc(-c3ccc(Br)cc3)c12 | / | / | ? | 6% | ?
Cc1cc(C)n(CC(=O)NC2C(=O)N3C(C(=O)O)=C(CSc4nnc(C)s4)CSC23)n1 (stereo not drawn) | ? | -5% | -6% | -5% | 0.73µM*
C/C(=N/Nc1ccc([N+](=O)[O-])cc1)c1c[nH]c2ccccc12 | -39% | -5% | 1% | -4% | 24%
O=C(CCc1ccccc1)NC1CCS(=O)(=O)C1 (stereo not drawn) | 21% | 1% | 0% | -9% | 3%
CCc1nc2ccc(Cc3ccc4nc(CC)[nH]c4c3)cc2[nH]1 | -14% | 2% | 3.3µM* | -9% | 1%
Cc1ccc2nc(C)cc(Nc3ccc([N+](=O)[O-])cc3)c2c1 | -67% | -1% | 9.2µM* | 1% | 2.9µM*
Cc1cccc2cc3c(NC(=O)C(C)(C)C)nn(CC(C)C)c3nc12 | -17% | 31% | 21µM* | ? | ?
S=c1[nH]cc(-c2ccccc2)n1-c1ccccc1Cl | -25% | 3% | -3% | 3% | 8%
CCCn1c(C(C)Nc2nc(-c3ccc(Cl)c([N+](=O)[O-])c3)cs2)nc2ccccc21 (stereo not drawn) | 15% | 7% | -10% | 6% | ?
BrC(/C=C\c1ccccc1)=N/Nc1nc(N2CCOCC2)nc(N2CCOCC2)n1 | 0% | 8% | ? | 9% | 10µM*
CC1=NOC(=O)/C1=C/c1ccc2c(c1)OCO2 | 24% | -3% | 1% | 3% | 0%
